# Laboratory results from PubChem BioAssay.
# Inconclusive results are not listed. For part of these data: Measured potencies and affinities stand elsewhere. Calls of active or inactive are those of the source.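 The calls were made as follows, unless noted: active = thallium flux through the channel raised or lowered by more than 3 SD from vehicle-only wells, actives on both sides; inactive = the rest.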
# What was measured:
# [1] = polyglutamine-triggered caspase-3 activation inhibitors, cell-based (AID 1583); conditions: polyglutamine-induced caspase-3 activation, cell assay; stronger effect = higher value;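 tested at 10 µM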
# [2] = suppressors of polyQ aggregation in yeast, 75Q-TubU reporter (AID 1593); conditions: Yeast 75Q polyglutamine aggregation reporter
# [3] = rescue of polyQ-huntingtin neuronal dysfunction in worms, whole organism, C. elegans mechanosensory neurons, N-terminal huntingtin (AID 1599); conditions: touch response, stronger effect = higher value
# [4] = inhibitors of mitochondrial cytochrome c release, biochemical, purified mitochondria (AID 1603); conditions: stronger effect = lower value;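 also: mouse liver mitochondria challenged with calcium chloride; signal normalized to the plate average as 100%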
# [5] = inhibitors of polyQ protein aggregation (AID 1604); conditions: polyglutamine-induced protein aggregation inhibition assay; stronger effect = higher value; tested at 2.5 µM
# [6] = enhancers of glutamate uptake in motor neurons, MN-1 cell line (AID 1612); conditions: MN-1 motor neuron cells, stronger effect = higher value;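 also: tested at 1 µM final; 0% = mean of DMSO vehicle wells on each plate; positive means more glutamate uptake than control and negative means less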
# [7] = suppressors of polyglutamine aggregation in yeast, 75Q-TubH (AID 1616); conditions: S. cerevisiae 75Q-TubH polyglutamine aggregation suppression; stronger effect = higher value
# [8] = test system: Aerobactin synthetase IucA (Klebsiella pneumoniae); test: IucA aerobactin synthetase inhibitors, biochemical, Tocris library, absorbance (AID 1345561; call rule not given here;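 also: 100% = enzyme without compound and 0% = no enzyme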); conditions: purified IucA enzyme assay, absorbance (OD) read-out; stronger effect = lower value;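 tested at 8 µM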
# [9] = growth inhibition of DIPG glioma cells, dose response, cell-based, JHH-DIPG-1, MIPE4.0, CellTiter-Glo, qHTS (AID 1347062; cut-off not given, nearly all actives have AC50 up to about 27 µM;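 as to AC50: cells exposed to compound for two days before readout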); conditions: JHH-DIPG-1 viability, CellTiter-Glo ATP luminescence
# [10] = viability loss in pontine glioma line – cell-based, SU-DIPG-XXV, MIPE5.0, CellTiter-Glo, qHTS, dose response (AID 1347065; cut-off not given, nearly all actives have AC50 up to about 26 µM;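 also: cells exposed to compound for 48 hours before ATP readout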); conditions: CellTiter-Glo ATP luminescence
# [11] = circadian clock period modulators, cell-based, LOPAC library, luminescence reporter (AID 2774; call rule not given here;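 also: values are relative to mean of DMSO wells on each plate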); conditions: circadian reporter cells, at 7 µM, actives lie on both sides
# [12] = test system: Hepatitis C virus NS3 helicase; test: HCV NS3 helicase inhibitors, primary screen, biochemical, fluorescence polarization, LOPAC1280 library (AID 687035; in the data active = inhibition above about 37%); conditions: Purified HCV NS3 helicase, Cy5-dT15 ssDNA binding fluorescence polarization; stronger effect = higher value; concentration not given here
# [13] = Cy5 fluorescence quenching or enhancement artefacts, artefact control for HCV NS3 helicase inhibitor project, biochemical, LOPAC1280 (AID 687037; call rule not given here); conditions: Cy5-DNA-NS3h complex fluorescence interference counterscreen
# [14] = phospholipid biosynthesis inhibitors in animal cells, primary screen, cell-based, LOPAC library, screen 4 (AID 1347384; call rule not given here); conditions: phospholipid biosynthesis inhibition screen, at 10 µM
# F380Y = test: modulators of BK channel variants, profiling panel, selectivity assay, cell-based, U2OS BacMam, thallium flux, beta subunits (AID 1259406); conditions: at 30 µM;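 also: initial slope of Thallos dye fluorescence rise after thallium is added; log ratio against the mean of 0.3% DMSO vehicle wells on the same plate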
# F380Y/beta2Delta = test: as above; conditions: at 30 µM
# [15] = target: Calcium-activated potassium channel subunit alpha-1 (Homo sapiens) + Leucine-rich repeat-containing protein 26 (Homo sapiens) (UniProt Q12791+Q2I0M4); test: as above; conditions: F380Y/Slo1WT/gamma1, at 30 µM
# R275C = test: as above; conditions: at 30 µM
# R275C/beta1 = test: as above; conditions: at 30 µM
# R275C/beta2Delta = test: as above; conditions: at 30 µM
# Sequence of Calcium-activated potassium channel subunit alpha-1 (Homo sapiens) + Leucine-rich repeat-containing protein 26 (Homo sapiens) (Q2I0M4 whole entry, looked up, one chain of several): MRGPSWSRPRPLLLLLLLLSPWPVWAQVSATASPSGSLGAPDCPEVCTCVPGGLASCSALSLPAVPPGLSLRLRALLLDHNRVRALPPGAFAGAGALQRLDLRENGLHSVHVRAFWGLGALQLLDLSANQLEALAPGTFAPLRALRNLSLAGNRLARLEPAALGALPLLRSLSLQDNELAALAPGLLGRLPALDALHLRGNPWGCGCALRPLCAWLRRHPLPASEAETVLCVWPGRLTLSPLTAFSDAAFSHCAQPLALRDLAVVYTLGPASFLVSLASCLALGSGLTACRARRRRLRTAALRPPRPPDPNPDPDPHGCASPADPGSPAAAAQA
compound,measurement,setting,value
Cc1cc(O)ccc1Cl,inhibition,[1],17.2%
same,score,[2],0.98
same,rescue above control,[3],2.39
same,cytochrome c release ratio,[4],1.22
same,inhibition of aggregation,[5],88%
same,glutamate uptake change,[6],-10.2%
same,aggregation suppression score,[7],0.639
C[C@@H]1CC[C@H]2[C@@H](C)C(=O)O[C@@H]3O[C@@]4(C)CC[C@@H]1[C@]32OO4,remaining activity,[8],94.3% (inactive)
same,outcome,[9],inactive
same,outcome,[10],inactive
C[C@@H]1O[C@@H](O[C@H]2C[C@@H](O)[C@]3(CO)[C@H]4[C@H](O)C[C@]5(C)[C@@H](C6=CC(=O)OC6)CC[C@]5(O)[C@@H]4CC[C@]3(O)C2)[C@H](O)[C@H](O)[C@H]1O,period change,[11],-0.18 h (inactive)
same,inhibition,[12],-4% (inactive)
same,fluorescence ratio (interference),[13],1 (inactive)
same,AC50,[9],6.62 nM (active)
same,AC50,[10],93.4 nM (active)
same,outcome,[14],inactive
CC(=O)Nc1cc([As](=O)(O)O)ccc1O,inhibition,[1],-3.61%
same,score,[2],0.97
same,rescue above control,[3],-5.17
same,cytochrome c release ratio,[4],1.06
same,inhibition of aggregation,[5],43.7%
same,glutamate uptake change,[6],-5.59%
same,aggregation suppression score,[7],1.35
NC(=O)CN1CCCC1=O,inhibition,[1],13.3%
same,score,[2],1.12
same,rescue above control,[3],-11
same,cytochrome c release ratio,[4],0.79
same,inhibition of aggregation,[5],1.59%
same,glutamate uptake change,[6],-1.66%
same,aggregation suppression score,[7],1.37
same,period change,[11],0.015 h (inactive)
same,inhibition,[12],-4% (inactive)
same,fluorescence ratio (interference),[13],1 (inactive)
same,outcome,[14],inactive
c1ccc2c(c1)sc1ccccc12,inhibition,[1],11%
same,score,[2],-0.17
same,rescue above control,[3],18.8
same,cytochrome c release ratio,[4],0.98
same,inhibition of aggregation,[5],65.4%
same,glutamate uptake change,[6],-0.7%
same,aggregation suppression score,[7],0.0947
Cc1cccc(C)c1NC1=NCCCS1,inhibition,[1],-1.23%
same,score,[2],1.34
same,rescue above control,[3],-0.14
same,cytochrome c release ratio,[4],0.7
same,inhibition of aggregation,[5],87.3%
same,glutamate uptake change,[6],-9.68%
same,aggregation suppression score,[7],1.27
same,period change,[11],-0.19 h (inactive)
same,inhibition,[12],-2% (inactive)
same,fluorescence ratio (interference),[13],1 (inactive)
same,outcome,[14],inactive
O=[N+]([O-])O[C@H]1CO[C@H]2[C@@H]1OC[C@H]2O[N+](=O)[O-],inhibition,[1],15%
same,score,[2],1.7
same,rescue above control,[3],-2.31
same,cytochrome c release ratio,[4],0.66
same,inhibition of aggregation,[5],83.1%
same,glutamate uptake change,[6],-15.4%
same,aggregation suppression score,[7],1.27
CC[n+]1c(-c2ccccc2)c2cc(N)ccc2c2ccc(N)cc21,inhibition,[1],24.8%
same,score,[2],0.43
same,rescue above control,[3],0
same,cytochrome c release ratio,[4],0.84
same,inhibition of aggregation,[5],47.5%
same,glutamate uptake change,[6],5.78%
same,aggregation suppression score,[7],0.0827
C[N+]1(CCC(C(N)=O)(c2ccccc2)c2ccccc2)CCCCC1,log fold change Tl+ flux,F380Y,0.00354 (inactive)
same,log fold change Tl+ flux,F380Y/beta2Delta,0.00809 (inactive)
same,log fold change Tl+ flux,[15],0.0152 (inactive)
same,log fold change Tl+ flux,R275C,-0.0159 (inactive)
same,log fold change Tl+ flux,R275C/beta1,-0.0271 (inactive)
same,log fold change Tl+ flux,R275C/beta2Delta,-0.0181 (inactive)
O=P1(NCCCl)OCCCN1CCCl (configuration not stated),outcome,[9],inactive
same,outcome,[10],inactive
CNCC(O)c1ccc(O)cc1 (configuration not stated),period change,[11],-0.045 h (inactive)
same,inhibition,[12],-2% (inactive)
same,fluorescence ratio (interference),[13],1 (inactive)
same,outcome,[9],inactive
same,outcome,[10],inactive
same,outcome,[14],inactive
same,log fold change Tl+ flux,F380Y,-0.0218 (inactive)
same,log fold change Tl+ flux,F380Y/beta2Delta,0.0172 (inactive)
same,log fold change Tl+ flux,[15],0.0291 (inactive)
same,log fold change Tl+ flux,R275C,-0.0246 (inactive)
same,log fold change Tl+ flux,R275C/beta1,0.022 (inactive)
same,log fold change Tl+ flux,R275C/beta2Delta,0.0197 (inactive)
CCC(COC(=O)c1cc(OC)c(OC)c(OC)c1)(c1ccccc1)N(C)C (configuration not stated),log fold change Tl+ flux,F380Y,-0.284 (active)
same,log fold change Tl+ flux,F380Y/beta2Delta,-0.21 (active)
same,log fold change Tl+ flux,[15],-0.141 (active)
same,log fold change Tl+ flux,R275C,-0.249 (active)
same,log fold change Tl+ flux,R275C/beta1,-0.324 (active)
same,log fold change Tl+ flux,R275C/beta2Delta,-0.495 (active)
CN1CCN(C(=O)O[C@H]2c3nccnc3C(=O)N2c2ccc(Cl)cn2)CC1,outcome,[9],inactive
same,log fold change Tl+ flux,F380Y,-0.0134 (inactive)
same,log fold change Tl+ flux,F380Y/beta2Delta,0.0361 (inactive)
same,log fold change Tl+ flux,[15],-0.0271 (inactive)
same,log fold change Tl+ flux,R275C,0.0376 (inactive)
same,log fold change Tl+ flux,R275C/beta1,0.0325 (inactive)
same,log fold change Tl+ flux,R275C/beta2Delta,0.0513 (inactive)
Oc1cc(Cl)ccc1Oc1ccc(Cl)cc1Cl,log fold change Tl+ flux,F380Y,-0.452 (active)
same,log fold change Tl+ flux,F380Y/beta2Delta,-0.343 (active)
same,log fold change Tl+ flux,[15],-0.0387 (inactive)
same,log fold change Tl+ flux,R275C,-0.105 (active)
same,log fold change Tl+ flux,R275C/beta1,-0.254 (active)
same,log fold change Tl+ flux,R275C/beta2Delta,-0.148 (active)
Nc1ccncc1,inhibition,[1],-15.5%
same,score,[2],1.34
same,rescue above control,[3],26.7
same,cytochrome c release ratio,[4],0.88
same,inhibition of aggregation,[5],-27.8%
same,glutamate uptake change,[6],-9.57%
same,aggregation suppression score,[7],1.23
same,period change,[11],0.07 h (inactive)
same,inhibition,[12],-4% (inactive)
same,fluorescence ratio (interference),[13],0.9 (inactive)
same,remaining activity,[8],127% (inactive)
same,outcome,[14],inactive
